Results on 14 molecules are retold here after PubChem BioAssay (NCI).

Test systems include NCI-H23 lung; NCI-H226 lung; NCI-H322M lung; HOP-62 NSCLC; NCI-H460 lung; HOP-92 NSCLC; NCI-H522 lung; A549/ATCC NSCLC; 786-0 renal; COLO 205 colon.
Holding throughout (test): NCI-60 one-dose screen, 48 h (100 = growth as untreated, 0 = no growth, -100 = all killed)
Common to all, as to conditions: 10 µM

About 83,000 compounds went through this panel and 20% of them were active in at least one assay; those are over-represented in the sample as a whole.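 Testing used 96-well plates and a 48-hour single-concentration exposure. Example: -40 means 40% of the starting cells died.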 A number with no mark means an inactive call. Active and inactive are the calls of the source. How the source made its calls: active means growth percent below 10; inactive means the rest.

With `COc1cc(-c2nc3ccccc3[nH]2)ccc1OCC(=O)N=Nc1c(O)[nH]c2ccccc12`, the growth in the test with NCI-H23 lung was 90%; in the test with NCI-H226 lung, 105%; with NCI-H322M lung, 96%; in the test on HOP-62 NSCLC it was 99.6%; in the test with NCI-H460 lung it was 109%; with HOP-92 NSCLC, 78.1%. The growth was 80.1% with NCI-H522 lung, 105% with A549/ATCC NSCLC, 97.8% in the test with 786-0 renal and 74.6% in the test on COLO 205 colon.
Consider `CC(C)OCc1cc(CN2CCN(c3cccc(Cl)c3)CC2)c(O)c2ncccc12`, for which the growth was -44.8% (active) in the test with NCI-H23 lung; 1.5% (active) in the test with NCI-H226 lung; -10.6% (active) with NCI-H322M lung; -0.196% (active) in the test with HOP-62 NSCLC; 0.361% (active) in the test with NCI-H460 lung; -35.2% (active) in the test with HOP-92 NSCLC. For the same molecule, the growth was -26.2% (active) in the test on NCI-H522 lung, -5.68% (active) in the test with A549/ATCC NSCLC, 0.332% (active) in the test with 786-0 renal and -43.1% (active) in the test with COLO 205 colon.
On to `CC(=O)Nc1nc(C)c(C(=O)N/N=C/c2cccn2C)s1`, for which the growth in the test on NCI-H23 lung is 96%; in the test on NCI-H226 lung, 90.7%; with NCI-H322M lung, 150%; in the test with HOP-62 NSCLC, 109%; with NCI-H460 lung, 109%; with HOP-92 NSCLC it was 56.1%. The growth with NCI-H522 lung was 86%; in the test with A549/ATCC NSCLC it was 104%; in the test on 786-0 renal, 111%; with COLO 205 colon, 125%.
For `CCCCCC(CCC)COC(=O)c1ccc(OC)cc1` (stereo not given), the growth in the test on NCI-H23 lung is 97.4%; in the test on NCI-H226 lung, 88.6%; with NCI-H322M lung, 101%; with HOP-62 NSCLC it was 92.3%; in the test on NCI-H460 lung it was 111%; in the test on HOP-92 NSCLC, 93.7%. In addition, the growth is 90.7% with NCI-H522 lung, 80.9% in the test on A549/ATCC NSCLC, 101% with 786-0 renal and 105% with COLO 205 colon.
For the molecule `Nc1nc2c(nnn2C2CC(O)C(CO)O2)c(=O)[nH]1` (stereo not given), the growth was 45% in the test on NCI-H23 lung; 50% in the test with NCI-H226 lung; 52% in the test with NCI-H322M lung; 69% with HOP-62 NSCLC; 54.3% in the test on NCI-H460 lung; 43.7% with HOP-92 NSCLC. Moreover, the growth is 24.4% in the test with NCI-H522 lung, 76.2% in the test with A549/ATCC NSCLC, 50.7% in the test on 786-0 renal and 11.9% in the test with COLO 205 colon.
Consider `N#Cc1c2c([nH]c(=O)c1C(N)=O)CCCCC2`, for which the growth in the test on NCI-H23 lung was 100%; in the test on NCI-H226 lung, 100%; in the test with NCI-H322M lung it was 97.6%; with HOP-62 NSCLC, 92.4%; in the test on NCI-H460 lung, 105%; in the test on HOP-92 NSCLC it was 112%. Further, the growth in the test on NCI-H522 lung is 90.7%; in the test with A549/ATCC NSCLC, 91.3%; with 786-0 renal it was 98.5%; with COLO 205 colon, 102%.
Take `O=C(NC1CCCC1)c1ccc(N2CCC(NCc3cccc(C(F)(F)F)c3)CC2)cc1`: the growth with NCI-H23 lung is 93.5%; in the test on NCI-H226 lung it was 84.6%; in the test on NCI-H322M lung, 89.1%; with HOP-62 NSCLC it was 77.4%; with NCI-H460 lung, 99.5%; with HOP-92 NSCLC, 52.7%. For the same molecule, the growth was 93.6% with NCI-H522 lung, 93% in the test with A549/ATCC NSCLC, 84.3% with 786-0 renal and 8.68% (active) in the test on COLO 205 colon.
As for `COc1ccc(-c2nc(-c3nc4ccc(C)cc4[nH]3)c3ccccn23)cc1`, the growth in the test with NCI-H23 lung is 69.3%; in the test with NCI-H226 lung, 57.9%; in the test on NCI-H322M lung, 50.3%; in the test with HOP-62 NSCLC, 52%; in the test with NCI-H460 lung it was 52.1%; in the test with HOP-92 NSCLC, -2.51% (active). Also, the growth in the test on NCI-H522 lung was 38.8%; in the test with A549/ATCC NSCLC, 24.2%; in the test on 786-0 renal it was 78.3%; in the test with COLO 205 colon, 61.1%.
Take `COc1ccc2oc(=O)cc(C3c4ccc([nH]4)C(c4cc(=O)oc5ccc(OC)cc45)c4ccc([nH]4)C(c4cc(=O)oc5ccc(OC)cc45)c4ccc([nH]4)C(c4cc(=O)oc5ccc(OC)cc45)c4ccc3[nH]4)c2c1` (stereo not given): the growth with NCI-H23 lung is -12.4% (active); in the test on NCI-H226 lung it was 15.8%; in the test on NCI-H322M lung it was 27.9%; with HOP-62 NSCLC it was 17.6%; in the test on NCI-H460 lung, 6.39% (active); in the test with HOP-92 NSCLC it was 41.8%. Besides, the growth in the test on NCI-H522 lung was -71.9% (active); in the test on A549/ATCC NSCLC, 41.1%; in the test with 786-0 renal it was -24% (active); with COLO 205 colon it was -76.7% (active).
For `CC(=O)OCC(COC(C)=O)(COC(C)=O)COC(C)=O`, the growth with NCI-H23 lung is 102%; in the test on NCI-H226 lung, 93.5%; in the test with NCI-H322M lung, 99.5%; in the test with HOP-62 NSCLC, 102%; with NCI-H460 lung, 104%; with HOP-92 NSCLC, 105%. In addition, the growth is 99.4% in the test on NCI-H522 lung, 111% in the test on A549/ATCC NSCLC, 112% in the test with 786-0 renal and 109% in the test on COLO 205 colon.
Take `CC[C@@]1(C(N)=O)CC2C=CC1C2` (stereo not given in full): the growth in the test on NCI-H23 lung was 110%; in the test with NCI-H226 lung, 102%; in the test on NCI-H322M lung, 142%; in the test with HOP-62 NSCLC it was 111%; in the test on NCI-H460 lung, 122%; with HOP-92 NSCLC, 97.2%. Further, the growth in the test with NCI-H522 lung is 101%; in the test with A549/ATCC NSCLC, 107%; with 786-0 renal, 98.9%; with COLO 205 colon, 114%.
For `Cc1cc(=O)oc2cc(OCc3cn(CC(O)CO)nn3)ccc12` (stereo not given), the growth was 94.1% in the test with NCI-H23 lung; 104% in the test on NCI-H226 lung; 109% with NCI-H322M lung; 103% with HOP-62 NSCLC; 111% in the test on NCI-H460 lung; 111% with HOP-92 NSCLC. Also, the growth in the test on NCI-H522 lung was 107%; with A549/ATCC NSCLC, 105%; with 786-0 renal, 111%; in the test on COLO 205 colon, 108%.
Take `COc1ccc(-c2nnc(COc3ccc(NC(=O)Nc4ccccc4)cc3F)o2)cc1`: the growth was 92.4% in the test with NCI-H23 lung; 95.2% in the test on NCI-H226 lung; 90.1% in the test on NCI-H322M lung; 89.2% in the test with HOP-62 NSCLC; 84.4% with NCI-H460 lung; 52.2% in the test on HOP-92 NSCLC. Besides, the growth with NCI-H522 lung is 52.5%; in the test with A549/ATCC NSCLC, 93.3%; with 786-0 renal, 79.1%; in the test with COLO 205 colon it was 110%.
For `N#CN1CC[C@H](C(=O)Nc2ncc(-c3ccncc3)s2)C1`, the growth with NCI-H23 lung was -22% (active); with NCI-H226 lung, -9.42% (active); in the test on NCI-H322M lung, 11.1%; with HOP-62 NSCLC, -7.49% (active); with NCI-H460 lung, 3.58% (active); in the test with HOP-92 NSCLC, -0.157% (active). For the same molecule, the growth was -37.8% (active) in the test on NCI-H522 lung, -32.4% (active) in the test with A549/ATCC NSCLC, 5.77% (active) in the test with 786-0 renal and -55.4% (active) in the test on COLO 205 colon.
